Bioassay records (PubChem BioAssay)
Sm TGR block – S. mansoni TGR enzyme inhibition; purified TGR, DTNB reduction, TNB absorbance 405 nm; actives 3% (n = 360,000); AID 485364; Q962Y6; Potency, µM (doses to about 114 µM), hits mostly inhibitors; note: nearly all actives have a fitted effect of over 60% in size
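TGR 20 nM + NADPH 100 uM (dispensed conc.), cpd preinc 15 min RT; start with NADPH (500 uM addition) then DTNB (15 mM addition). Kinetic TNB absorbance, 405 nm filter. Four-parameter Hill fit across titration.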
FBPA Giardia inh – inhibitors of Giardia lamblia fructose-1,6-bisphosphate aldolase; A8B2U2; purified Giardia FBPA; Potency, µM (doses to about 59.6 µM), usual class: inhibitors; actives 0.71% (n = 290,000); note: nearly all actives have a fitted effect of over 55% in size
Target sequence (A8B2U2 whole entry, looked up): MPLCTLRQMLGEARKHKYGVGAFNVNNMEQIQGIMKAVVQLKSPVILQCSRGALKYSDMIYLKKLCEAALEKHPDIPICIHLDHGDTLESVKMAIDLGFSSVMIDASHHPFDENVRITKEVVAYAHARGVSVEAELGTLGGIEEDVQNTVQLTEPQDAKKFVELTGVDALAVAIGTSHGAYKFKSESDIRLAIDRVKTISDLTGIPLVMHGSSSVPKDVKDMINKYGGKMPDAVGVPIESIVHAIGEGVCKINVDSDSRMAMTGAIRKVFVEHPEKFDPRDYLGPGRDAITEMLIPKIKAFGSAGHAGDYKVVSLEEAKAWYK
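Giardia FBPA (40 nM reagent) was preincubated 10 min at RT with compound (up to 57.5 uM final), then substrate plus GAPDH/TPI/NAD/arsenate coupling system with diaphorase/resazurin was added; resorufin fluorescence (525/598 nm) was read after 20 min.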
HCMV inh – inhibitors of human cytomegalovirus | AID 1259415 | actives 4.5% (n = 410,000) | HFF cells, HCMV-luciferase reporter, 72 h; stronger effect = lower value | activity change, negative = inhibition, % at 57.5 µM; in the data active = activity change below about -60%; inconclusive = no clear call, values can overlap the other calls; inactive = above about -39%
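Inhibition of viral replication was scored as loss of reporter luminescence in HFFs infected with HCMV-luciferase (MOI 1 PFU/cell) for 72 h; compounds tested at 2 doses, normalized to buffer and Salinomycin controls.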
Pf growth 96h – P. falciparum growth inhibition at 96 hour, primary screen for plastid delayed-death inhibitors; P. falciparum luciferase reporter growth, 96 h; Potency, µM (highest dose often 28.7 µM), usual class: inhibitors; actives 6.9% (n = 320,000); AID 504834
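Delayed-death screen, second-generation endpoint: infected erythrocytes, 2% hematocrit, 0.05% parasitemia final; 96 hours at 37 C, 5% CO2; luciferase detection reagent; luminescence decrease equals reduced growth.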
Pf growth 48h – inhibits P. falciparum growth in the first generation, 48 h; P. falciparum luciferase growth in erythrocytes, 48 h; Potency, µM (highest dose often 28.7 µM), most hits filed as inhibitors; actives 5.9% (n = 310,000); AID 504832
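Firefly luciferase activity from engineered P. falciparum reports growth; inhibitors lower the luminescent signal. Cultures contained 2% hematocrit erythrocytes at 0.1% final parasitemia.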
Of the large screens only hits and unclear results are named; the others gave an inactive call. This is a sample that favours compounds with a hit; in the whole collection about 14% have one here. Unless noted, calls come from the whole dose curve; as a rule, active = well fitted curve in the direction sought with a large enough effect; inconclusive = small, poorly fitted or top-dose-only effect, or another doubt; inactive = no such curve, though single readings can be large; an effect the other way counts as inactive or inconclusive.

CCN(CC)C(=O)Cn1cc(C(=O)C(=O)N(C)C2CCN(C)CC2)c2ccccc21	none (no result: FBPA Giardia inh)
Cc1ccc(C(=O)NC(=S)NCCCN2CCOCC2)cc1	none
CCOc1ccc(CCNC(=O)COC(=O)c2c(C)nn(-c3ccccc3)c2C)cc1OCC	HCMV inh -99, Pf growth 96h inconclusive, Pf growth 48h inconclusive (no result: FBPA Giardia inh)
CCOc1ccc(C(=O)Nc2ccc(S(=O)(=O)Nc3nccc(C)n3)cc2)cc1OCC	Pf growth 96h 8.3µM
C=CCOC(=O)C(C(C)=O)C(NC(=O)OC)c1ccc(F)cc1 (centres undefined)	none (no result: Sm TGR block, HCMV inh, Pf growth 96h, Pf growth 48h)
COc1ccccc1C1C2=C(N=C3SCC(=O)N31)c1ccccc1CC2 (centres undefined)	Pf growth 96h inconclusive, Pf growth 48h inconclusive
CCCCn1c(=O)[nH]c(=O)c2c1nc(Cn1ncc(Cl)c(Cl)c1=O)n2CCC	Sm TGR block 17.8µM, HCMV inh -100.4, Pf growth 96h inconclusive, Pf growth 48h inconclusive
Oc1cc2ccccc2nc1-c1ccccc1Cl	Pf growth 96h inconclusive, Pf growth 48h 7.4µM
COC(=O)C1CC(O)C(O)C(O)C1 (centres undefined)	none (no result: Sm TGR block, FBPA Giardia inh, Pf growth 96h, Pf growth 48h)
Cc1ccc(O)c(N=Nc2nccs2)c1	Pf growth 48h inconclusive (no result: FBPA Giardia inh)
CCOC(=O)c1cc2sc(C)cc2n1C(C)C(=O)OCC (centres undefined)	Pf growth 96h 0.83µM
COCC(=O)N1CCC[C@@]2(CCN(C(=O)Nc3ccc(OC)cc3)C2)C1	none (no result: Sm TGR block, HCMV inh, Pf growth 96h, Pf growth 48h)
COc1ccc(CCNC(=O)c2sc(=S)n(C)c2N)cc1	Pf growth 96h 1.9µM
CSc1nc(-c2ccc(Cl)cc2)nn1C(=O)c1ccccc1	HCMV inh inconclusive, Pf growth 96h 1.3µM
CC1CCN(C(=O)c2ccc(NC(=O)C3CCCO3)cc2)CC1 (centres undefined)	Pf growth 96h 15µM
CC1CCCN(CCOCCOc2ccc(Cl)cc2Br)C1 (centres undefined)	Pf growth 96h 12µM, Pf growth 48h 12µM
COc1ccccc1CN(C)C(=O)c1cc(-c2cc(OC)c(OC)c(OC)c2)nc2ccccc12	Pf growth 96h inconclusive, Pf growth 48h inconclusive
CN1CCN(C(=O)CCn2c(=O)c3cccn3c3cccnc32)CC1	HCMV inh active, Pf growth 96h 13µM
CCOc1ccc(NC(=O)c2sc3nc(-c4ccc(OC)cc4)cn3c2C)cc1	none (no result: FBPA Giardia inh, Pf growth 96h, Pf growth 48h)
O=C(CN1CCC(Cc2ccccc2)CC1)NCCc1ccc(F)cc1	Pf growth 96h inconclusive, Pf growth 48h inconclusive
CC(=O)C1=C(C)NC(SCC(=O)c2ccc(Cl)cc2)=C(C#N)C1c1ccco1 (centres undefined)	FBPA Giardia inh inconclusive, Pf growth 96h inconclusive, Pf growth 48h inconclusive
CCOc1ccc(CCNC(=O)CCCn2nc(C)c3sc4ccccc4c3c2=O)cc1OCC	none (no result: FBPA Giardia inh, Pf growth 96h, Pf growth 48h)
COc1ccccc1-c1ccc2ncnc(NCCNC(C)=O)c2c1	none (no result: Sm TGR block, HCMV inh, Pf growth 96h, Pf growth 48h)
O=C(O)c1ccccc1C(=O)Nc1ccc(Nc2ccccc2)cc1	none (no result: Sm TGR block, FBPA Giardia inh, Pf growth 96h, Pf growth 48h)
CCSc1nnc(-c2cccnc2)n1-c1ccc(Cl)c(C)c1	Pf growth 96h 12µM (no result: Pf growth 48h)
Cc1cnc(C(=O)OC(C(=O)Nc2cc(C(F)(F)F)ccc2Cl)c2ccccc2)cn1 (centres undefined)	Pf growth 96h 10µM, Pf growth 48h 15µM
CCc1sc(C(=O)NCCCn2ccnc2)cc1Br	Pf growth 96h inconclusive
CCOc1cc(/C=N/NC(=O)c2ccc(=O)n(C)c2)ccc1O	Pf growth 96h 3.29µM
O=S(=O)(c1ccc2ccccc2c1)N1CCN(C(=S)Nc2ccc(F)cc2)CC1	HCMV inh inconclusive, Pf growth 96h inconclusive, Pf growth 48h inconclusive
COCCCN1CC(=O)N2C(c3ccccc3)c3[nH]c4ccccc4c3C[C@H]2C1=O (some centres undefined)	Pf growth 96h inconclusive (no result: Pf growth 48h)
Oc1ccc(C=NC2CCCCC2)c(O)c1	Sm TGR block inconclusive, Pf growth 96h 10µM
O=C(c1ccc(NS(=O)(=O)c2cccc(C(F)(F)F)c2)cc1)N1CCCC1	Pf growth 96h 10µM (no result: FBPA Giardia inh)
CCOC(=O)N1CCN(CC(O)COCCC23CC4CC(CC(C4)C2)C3)CC1 (centres undefined)	HCMV inh -62 (no result: Pf growth 48h)
CC(NCc1ccc2c(c1)n(C)c(=O)n2C)c1ccccc1 (centres undefined)	none (no result: FBPA Giardia inh, Pf growth 96h, Pf growth 48h)
O=C1CC(N2CCC(c3nc4ccccc4o3)CC2)C(=O)N1c1ccc(Cl)c(C(F)(F)F)c1 (centres undefined)	Sm TGR block 14µM (no result: Pf growth 96h)
Cc1cc(=O)oc2n[nH]c(-c3ccccc3)c12	none
Cc1ccc(O)c(N=Nc2ccccc2)n1	HCMV inh inconclusive (no result: Sm TGR block, Pf growth 96h, Pf growth 48h)
COc1ccc(S(=O)(=O)NCc2cccnc2)cc1NC(=O)c1ccc(Cl)cc1	Pf growth 96h inconclusive, Pf growth 48h inconclusive (no result: FBPA Giardia inh)
COc1ccc(NC(=O)c2cc3c([nH]c4ccccc43)c(C)n2)cc1	Pf growth 96h 9.3µM, Pf growth 48h inconclusive
C=CCc1cccc(/C=N/n2cnnc2)c1O	Pf growth 96h inconclusive
CCNC(=S)/C(=C(/[O-])c1ccc([N+](=O)[O-])cc1)[n+]1ccccc1	none
O=C(COc1ccc2ccc(=O)oc2c1)Nc1cccc(S(=O)(=O)N2CCCCC2)c1	Pf growth 96h 4.7µM, Pf growth 48h 12µM (no result: FBPA Giardia inh)
CC(=O)c1ccc(OCC(=O)Nc2cccc(S(=O)(=O)N3CCCC3)c2)cc1	Pf growth 96h 4.1µM, Pf growth 48h inconclusive (no result: FBPA Giardia inh)
CN(C)c1ccc([C@@H]2[C@@H]([N+](=O)[O-])[C@H]3C=Cc4ccccc4N3[C@H]2C(=O)c2ccc(Cl)cc2)cc1	Sm TGR block 44.7µM, HCMV inh -66.9, Pf growth 96h inconclusive, Pf growth 48h inconclusive
